# Measurements: PubChem BioAssay (Tox21)
# Records with an inconclusive call do not appear. A call without a number means that no potency is given here. Values without a mark were called inactive. Active and inactive are the calls of the source. The call rests on the fitted dose curve; in most records, active means well fitted curve in the direction sought with a large enough effect in the repeat runs; inconclusive means weak or mixed curves; inactive means no such curve, though single readings can be large; an effect the other way counts as inactive or inconclusive.
# Tests used:
# [1] = molecular target: Cytochrome P450 2C9 (Homo sapiens) (UniProt P11712); assay: Cytochrome P450 Family 2 Subfamily C Member 9 (CYP2C9) small molecule antagonists: luciferase reporter qHTS assay (AID 1671198); on activity change, negative = inhibition: series mostly up to about 120 µM
# Chain of Cytochrome P450 2C9 (Homo sapiens) (P11712 whole entry, looked up): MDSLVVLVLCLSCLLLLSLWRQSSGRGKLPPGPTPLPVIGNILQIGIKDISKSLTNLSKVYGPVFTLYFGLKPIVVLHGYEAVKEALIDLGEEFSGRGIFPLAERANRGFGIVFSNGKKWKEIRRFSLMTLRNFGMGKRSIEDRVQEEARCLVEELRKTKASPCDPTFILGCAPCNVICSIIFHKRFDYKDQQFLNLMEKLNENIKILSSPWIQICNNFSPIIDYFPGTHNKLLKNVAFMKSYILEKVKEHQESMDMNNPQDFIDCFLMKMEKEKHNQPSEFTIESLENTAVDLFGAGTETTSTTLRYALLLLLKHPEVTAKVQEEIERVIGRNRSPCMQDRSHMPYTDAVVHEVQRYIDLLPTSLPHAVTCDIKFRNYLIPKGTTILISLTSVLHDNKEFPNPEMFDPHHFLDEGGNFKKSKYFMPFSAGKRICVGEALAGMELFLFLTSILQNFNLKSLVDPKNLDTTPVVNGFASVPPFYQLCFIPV
# In short: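 Enzyme-substrate mix preincubated with compound 10 min at room temperature; reaction started with NADPH regeneration solution, 1 h 37C. Luminescent luciferin product read after 20 min detection reagent.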
# [2] = molecular target: Voltage-gated inwardly rectifying potassium channel KCNH2 (Homo sapiens) (UniProt Q12809); assay: Human Ether-a-go-go-Related Gene (hERG) channel small molecule antagonists: fluorescence cell-based qHTS assay (AID 1671200);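 on activity change, negative = inhibition: hERG-expressing U2OS cells given a thallium stimulus after FluxOR II dye loading; series mostly up to about 77 µM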
# Chain of Voltage-gated inwardly rectifying potassium channel KCNH2 (Homo sapiens) (Q12809 whole entry, looked up): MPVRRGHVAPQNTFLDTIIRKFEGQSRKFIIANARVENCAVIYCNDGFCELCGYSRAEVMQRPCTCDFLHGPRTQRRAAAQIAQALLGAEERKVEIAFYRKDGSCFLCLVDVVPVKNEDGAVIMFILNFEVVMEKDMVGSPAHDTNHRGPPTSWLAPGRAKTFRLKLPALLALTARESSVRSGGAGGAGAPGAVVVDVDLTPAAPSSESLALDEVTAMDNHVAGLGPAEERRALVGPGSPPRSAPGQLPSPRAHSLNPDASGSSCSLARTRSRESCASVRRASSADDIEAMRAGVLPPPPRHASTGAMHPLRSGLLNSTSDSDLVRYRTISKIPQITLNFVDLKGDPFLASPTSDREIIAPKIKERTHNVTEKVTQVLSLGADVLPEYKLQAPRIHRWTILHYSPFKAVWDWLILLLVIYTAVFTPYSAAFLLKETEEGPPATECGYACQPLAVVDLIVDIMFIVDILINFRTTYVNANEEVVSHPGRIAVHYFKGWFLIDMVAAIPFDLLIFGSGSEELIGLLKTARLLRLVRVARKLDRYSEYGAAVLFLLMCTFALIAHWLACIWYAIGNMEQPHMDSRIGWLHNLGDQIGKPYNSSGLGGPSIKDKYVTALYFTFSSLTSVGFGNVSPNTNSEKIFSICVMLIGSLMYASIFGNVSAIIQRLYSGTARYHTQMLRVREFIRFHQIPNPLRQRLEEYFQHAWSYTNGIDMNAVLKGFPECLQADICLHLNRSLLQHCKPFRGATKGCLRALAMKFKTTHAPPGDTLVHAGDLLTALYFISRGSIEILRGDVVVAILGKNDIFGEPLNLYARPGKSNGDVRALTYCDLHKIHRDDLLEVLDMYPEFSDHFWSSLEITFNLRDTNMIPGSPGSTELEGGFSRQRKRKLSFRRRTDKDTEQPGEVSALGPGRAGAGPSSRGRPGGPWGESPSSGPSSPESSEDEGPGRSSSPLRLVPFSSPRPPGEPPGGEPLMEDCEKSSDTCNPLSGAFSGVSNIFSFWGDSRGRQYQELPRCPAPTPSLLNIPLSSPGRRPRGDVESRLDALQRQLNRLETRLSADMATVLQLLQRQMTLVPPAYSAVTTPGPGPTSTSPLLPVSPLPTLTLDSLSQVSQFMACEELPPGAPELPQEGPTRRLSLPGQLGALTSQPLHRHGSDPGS
# In short: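 First, 1000 cells per well are seeded and cultured overnight at 37 C. Next, FluxOR II dye is loaded for 1 h at room temperature, protected from light. After 10 more minutes, stimulus is added and fluorescence is read.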
# [3] = molecular target: Cytochrome P450 3A4 (Homo sapiens) (UniProt P08684); assay: Cytochrome P450 Family 3 Subfamily A Member 4 (CYP3A4) small molecule antagonists: luciferase reporter qHTS assay (AID 1671201); on activity change, negative = inhibition: series mostly up to about 120 µM
# Chain of Cytochrome P450 3A4 (Homo sapiens) (P08684 whole entry, looked up): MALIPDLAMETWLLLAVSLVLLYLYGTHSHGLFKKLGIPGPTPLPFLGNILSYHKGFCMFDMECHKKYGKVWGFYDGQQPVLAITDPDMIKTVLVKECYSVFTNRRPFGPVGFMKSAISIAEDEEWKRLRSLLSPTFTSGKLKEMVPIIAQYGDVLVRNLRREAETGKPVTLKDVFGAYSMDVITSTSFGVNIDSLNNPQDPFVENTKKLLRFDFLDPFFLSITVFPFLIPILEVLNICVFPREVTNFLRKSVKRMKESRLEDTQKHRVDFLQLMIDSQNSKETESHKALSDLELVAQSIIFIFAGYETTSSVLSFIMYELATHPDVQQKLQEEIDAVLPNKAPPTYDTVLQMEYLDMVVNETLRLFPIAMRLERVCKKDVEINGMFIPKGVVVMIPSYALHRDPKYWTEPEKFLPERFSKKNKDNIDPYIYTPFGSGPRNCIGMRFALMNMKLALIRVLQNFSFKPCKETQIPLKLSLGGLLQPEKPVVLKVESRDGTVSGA
# In short: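 Enzyme and proluciferin substrate are mixed with test chemicals for 10 min, then NADPH regeneration system drives turnover for 1 h at room temperature. A detection reagent halts the reaction; luminescence after 20 min gives relative activity.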
# [4] = molecular target: Cytochrome P450 1A2 (Homo sapiens) (UniProt P05177); assay: Cytochrome P450 Family 1 Subfamily A Member 2 (CYP1A2) small molecule antagonists: luciferase reporter qHTS assay (AID 1671199); on activity change, negative = inhibition: series mostly up to about 120 µM
# Chain of Cytochrome P450 1A2 (Homo sapiens) (P05177 whole entry, looked up): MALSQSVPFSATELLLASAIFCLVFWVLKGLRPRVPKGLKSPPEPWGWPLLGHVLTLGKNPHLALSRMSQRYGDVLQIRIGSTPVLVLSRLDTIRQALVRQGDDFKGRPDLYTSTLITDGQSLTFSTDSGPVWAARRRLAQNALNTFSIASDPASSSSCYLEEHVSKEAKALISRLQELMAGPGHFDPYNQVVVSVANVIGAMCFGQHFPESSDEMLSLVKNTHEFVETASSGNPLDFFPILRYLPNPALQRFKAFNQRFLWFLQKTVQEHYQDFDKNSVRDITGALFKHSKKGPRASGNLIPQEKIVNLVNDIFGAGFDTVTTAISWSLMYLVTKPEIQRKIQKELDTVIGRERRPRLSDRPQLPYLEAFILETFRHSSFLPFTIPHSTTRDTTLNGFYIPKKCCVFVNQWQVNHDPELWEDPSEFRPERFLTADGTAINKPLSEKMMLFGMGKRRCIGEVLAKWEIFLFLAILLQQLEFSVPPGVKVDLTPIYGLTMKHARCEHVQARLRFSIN
# In short: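 Luminescence readout (relative luminescence units) after luciferin detection reagent, 20 min RT. Preceded by 1 h room-temperature CYP1A2 reaction with NADPH regeneration solution following 10 min compound preincubation with enzyme and proluciferin substrate. Furafylline positive control.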
# Further: nearly all actives have a fitted effect of over 50% in size.
# Potency means the concentration at half of the fitted maximal effect.
structure (smiles),measurement,setting,value
O=C(O)c1ccc(Cl)c(Cl)c1,Potency,[1],inactive
same,Potency,[2],inactive
same,Potency,[3],inactive
Cc1c(C)c2c(c(C)c1O)CCC(C)(COc1ccc(CC3SC(=O)NC3=O)cc1)O2 (configuration not stated),Potency,[4],inactive
same,Potency,[2],inactive
CCCCN(CCCC)c1ccc(C(=O)c2ccccc2C(=O)O)c(O)c1,Potency,[1],6.39 µM (active)
same,Potency,[4],63.9 µM (active)
CCc1cc(SCc2sc(-c3ccc(C(F)(F)F)cc3)nc2CN2CCN(c3ccc(OC)cc3)CC2)ccc1OCC(=O)O,Potency,[1],20 µM (active)
same,Potency,[4],inactive
same,Potency,[2],4.36 µM (active)
same,Potency,[3],11.2 µM (active)
N#CSc1ccc(N)c([N+](=O)[O-])c1,Potency,[1],40.2 µM (active)
same,Potency,[4],1.6 µM (active)
same,Potency,[2],inactive
CC(NN)c1ccccc1 (configuration not stated),Potency,[4],inactive
same,"activity change, negative = inhibition",[2],-1.06% [at 15.8 µM]
CCCCN1C(=O)[C@@H]([C@H](O)C2CCCCC2)NC(=O)C12CCN(Cc1ccc(Oc3ccc(C(=O)O)cc3)cc1)CC2,Potency,[1],inactive
same,Potency,[4],inactive
same,Potency,[2],19.5 µM (active)
same,Potency,[3],17.8 µM (active)
[Cl][Au]([Cl])[Cl],Potency,[2],inactive
N#CC1(c2ccc(F)cc2)CCC(=O)CC1,Potency,[1],inactive
same,Potency,[4],inactive
same,Potency,[2],inactive
same,Potency,[3],inactive
CN(C)CCCOC1(Cc2ccccc2)CCCCCC1,Potency,[4],inactive
COc1cc(-c2nc(NC(=O)c3cc4cc(C)cc(C)c4n3CC(=O)O)sc2CCC2CCCCC2)c(OC)cc1Cl,Potency,[1],51.7 µM (active)
same,Potency,[4],inactive
same,Potency,[2],inactive
CCN(C(=O)c1cc(C)cc(OC[C@H](C)Nc2ccncc2)c1)C(C)C,Potency,[1],7.02 µM (active)
same,Potency,[4],inactive
same,Potency,[3],0.992 µM (active)
CC(C)=CCOc1ccc(/C=C/C(=O)c2ccc(OCC=C(C)C)cc2OCC(=O)O)cc1,Potency,[1],15.5 µM (active)
same,Potency,[4],inactive
same,Potency,[2],inactive
same,Potency,[3],inactive
OCCN(CCO)c1nc(N2CCCCC2)c2nc(N(CCO)CCO)nc(N3CCCCC3)c2n1,Potency,[2],inactive
COc1cccc(N)c1,Potency,[2],inactive
Cc1onc(-c2ccccc2Cl)c1C(=O)N[C@@H]1C(=O)N2[C@@H]1SC(C)(C)[C@@H]2C(=O)O,Potency,[2],inactive
COc1cc(-c2ccc(N=C=O)c(OC)c2)ccc1N=C=O,Potency,[1],inactive
same,Potency,[4],inactive
same,Potency,[2],inactive
Oc1c(Cl)cc(Cl)c2cccnc12,Potency,[2],inactive
O=C1C=CC(=O)N1,Potency,[4],32.6 µM (active)
same,Potency,[2],inactive
same,Potency,[3],inactive
CC1=NC(C)OC1C (configuration not stated),Potency,[1],inactive
same,Potency,[3],63.3 µM (active)
CSc1ccc(C(=O)c2[nH]c(=O)[nH]c2C)cc1,Potency,[1],inactive
same,Potency,[3],inactive
C1CCCC1,Potency,[1],inactive
same,Potency,[2],inactive
same,Potency,[3],inactive
NC(=O)C1(N2CCCCC2)CCN(CCCN2c3ccccc3CCc3ccc(Cl)cc32)CC1,Potency,[1],7.76 µM (active)
same,Potency,[4],inactive
same,Potency,[3],inactive
COc1cccc2c1C(=O)c1c(O)c3c(c(O)c1C2=O)C[C@@](O)(C(=O)CO)C[C@@H]3O[C@H]1C[C@H](N)[C@H](O[C@@H]2CCCCO2)[C@H](C)O1,Potency,[1],15.5 µM (active)
same,Potency,[4],inactive
same,Potency,[2],inactive
C[C@H](CCC(=O)O)[C@H]1CC[C@H]2[C@@H]3CC[C@@H]4C[C@H](O)CC[C@]4(C)[C@H]3CC[C@]12C,Potency,[4],inactive
same,Potency,[2],inactive
COc1ccc(CN2CCN(C(c3ccc(F)cc3)c3ccc(F)cc3)CC2)c(OC)c1OC,Potency,[1],11 µM (active)
same,Potency,[4],inactive
same,Potency,[2],0.674 µM (active)
CN(C)[C@@H]1C(=O)C(C(N)=O)=C(O)[C@@]2(O)C(=O)C3=C(O)c4c(O)ccc(Cl)c4[C@@H](O)[C@H]3C[C@@H]12,Potency,[4],inactive
same,Potency,[2],inactive
same,Potency,[3],inactive
